Source: the supplement of paper PMC11001985
Unmarked numbers belong to inactive results.

compound: C#CCNC(=O)CCSSCCC(=O)NCCc1ccc(C=O)c(C=O)c1; assay: lysine labeling ratio R10:1 (500 µM / 50 µM probe), SILAC-ABPP in living cells; higher = lower intrinsic lysine reactivity toward the probe, active = 2 or less; conditions: HeLa; probe concentrations 500 vs 50 µM
In short: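 Forward and reverse SILAC label swaps were used with living light and heavy HeLa cells in PBS at room temperature, which were given an alkyne-tagged, disulfide-linked lysine probe at 50 µM or 500 µM. R is the per-lysine filtered median high-probe/low-probe MS1 peptide ratio, with the median then taken across both swap directions. Values are limited to 20.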

Sequence of UniProt P35052 (P35052 whole entry): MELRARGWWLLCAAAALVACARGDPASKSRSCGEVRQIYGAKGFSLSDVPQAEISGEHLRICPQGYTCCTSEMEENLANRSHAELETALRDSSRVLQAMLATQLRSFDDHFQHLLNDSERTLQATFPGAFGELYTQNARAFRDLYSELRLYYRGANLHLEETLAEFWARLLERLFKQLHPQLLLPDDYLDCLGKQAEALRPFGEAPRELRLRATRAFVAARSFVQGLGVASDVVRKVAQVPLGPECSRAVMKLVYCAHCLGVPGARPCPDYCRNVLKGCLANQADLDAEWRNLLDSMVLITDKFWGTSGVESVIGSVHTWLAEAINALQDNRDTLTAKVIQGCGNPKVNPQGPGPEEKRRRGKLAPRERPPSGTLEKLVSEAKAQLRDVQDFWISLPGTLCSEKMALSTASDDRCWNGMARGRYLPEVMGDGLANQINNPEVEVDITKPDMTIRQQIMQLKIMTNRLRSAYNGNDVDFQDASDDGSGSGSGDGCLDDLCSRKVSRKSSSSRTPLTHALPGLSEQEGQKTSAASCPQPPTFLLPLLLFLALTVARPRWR
Sequence of UniProt P09382 (P09382 whole entry): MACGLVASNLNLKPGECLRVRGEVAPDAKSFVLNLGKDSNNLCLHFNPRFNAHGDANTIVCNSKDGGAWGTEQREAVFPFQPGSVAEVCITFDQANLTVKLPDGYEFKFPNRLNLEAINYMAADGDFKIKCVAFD
Sequence of UniProt P02751 (P02751 whole entry): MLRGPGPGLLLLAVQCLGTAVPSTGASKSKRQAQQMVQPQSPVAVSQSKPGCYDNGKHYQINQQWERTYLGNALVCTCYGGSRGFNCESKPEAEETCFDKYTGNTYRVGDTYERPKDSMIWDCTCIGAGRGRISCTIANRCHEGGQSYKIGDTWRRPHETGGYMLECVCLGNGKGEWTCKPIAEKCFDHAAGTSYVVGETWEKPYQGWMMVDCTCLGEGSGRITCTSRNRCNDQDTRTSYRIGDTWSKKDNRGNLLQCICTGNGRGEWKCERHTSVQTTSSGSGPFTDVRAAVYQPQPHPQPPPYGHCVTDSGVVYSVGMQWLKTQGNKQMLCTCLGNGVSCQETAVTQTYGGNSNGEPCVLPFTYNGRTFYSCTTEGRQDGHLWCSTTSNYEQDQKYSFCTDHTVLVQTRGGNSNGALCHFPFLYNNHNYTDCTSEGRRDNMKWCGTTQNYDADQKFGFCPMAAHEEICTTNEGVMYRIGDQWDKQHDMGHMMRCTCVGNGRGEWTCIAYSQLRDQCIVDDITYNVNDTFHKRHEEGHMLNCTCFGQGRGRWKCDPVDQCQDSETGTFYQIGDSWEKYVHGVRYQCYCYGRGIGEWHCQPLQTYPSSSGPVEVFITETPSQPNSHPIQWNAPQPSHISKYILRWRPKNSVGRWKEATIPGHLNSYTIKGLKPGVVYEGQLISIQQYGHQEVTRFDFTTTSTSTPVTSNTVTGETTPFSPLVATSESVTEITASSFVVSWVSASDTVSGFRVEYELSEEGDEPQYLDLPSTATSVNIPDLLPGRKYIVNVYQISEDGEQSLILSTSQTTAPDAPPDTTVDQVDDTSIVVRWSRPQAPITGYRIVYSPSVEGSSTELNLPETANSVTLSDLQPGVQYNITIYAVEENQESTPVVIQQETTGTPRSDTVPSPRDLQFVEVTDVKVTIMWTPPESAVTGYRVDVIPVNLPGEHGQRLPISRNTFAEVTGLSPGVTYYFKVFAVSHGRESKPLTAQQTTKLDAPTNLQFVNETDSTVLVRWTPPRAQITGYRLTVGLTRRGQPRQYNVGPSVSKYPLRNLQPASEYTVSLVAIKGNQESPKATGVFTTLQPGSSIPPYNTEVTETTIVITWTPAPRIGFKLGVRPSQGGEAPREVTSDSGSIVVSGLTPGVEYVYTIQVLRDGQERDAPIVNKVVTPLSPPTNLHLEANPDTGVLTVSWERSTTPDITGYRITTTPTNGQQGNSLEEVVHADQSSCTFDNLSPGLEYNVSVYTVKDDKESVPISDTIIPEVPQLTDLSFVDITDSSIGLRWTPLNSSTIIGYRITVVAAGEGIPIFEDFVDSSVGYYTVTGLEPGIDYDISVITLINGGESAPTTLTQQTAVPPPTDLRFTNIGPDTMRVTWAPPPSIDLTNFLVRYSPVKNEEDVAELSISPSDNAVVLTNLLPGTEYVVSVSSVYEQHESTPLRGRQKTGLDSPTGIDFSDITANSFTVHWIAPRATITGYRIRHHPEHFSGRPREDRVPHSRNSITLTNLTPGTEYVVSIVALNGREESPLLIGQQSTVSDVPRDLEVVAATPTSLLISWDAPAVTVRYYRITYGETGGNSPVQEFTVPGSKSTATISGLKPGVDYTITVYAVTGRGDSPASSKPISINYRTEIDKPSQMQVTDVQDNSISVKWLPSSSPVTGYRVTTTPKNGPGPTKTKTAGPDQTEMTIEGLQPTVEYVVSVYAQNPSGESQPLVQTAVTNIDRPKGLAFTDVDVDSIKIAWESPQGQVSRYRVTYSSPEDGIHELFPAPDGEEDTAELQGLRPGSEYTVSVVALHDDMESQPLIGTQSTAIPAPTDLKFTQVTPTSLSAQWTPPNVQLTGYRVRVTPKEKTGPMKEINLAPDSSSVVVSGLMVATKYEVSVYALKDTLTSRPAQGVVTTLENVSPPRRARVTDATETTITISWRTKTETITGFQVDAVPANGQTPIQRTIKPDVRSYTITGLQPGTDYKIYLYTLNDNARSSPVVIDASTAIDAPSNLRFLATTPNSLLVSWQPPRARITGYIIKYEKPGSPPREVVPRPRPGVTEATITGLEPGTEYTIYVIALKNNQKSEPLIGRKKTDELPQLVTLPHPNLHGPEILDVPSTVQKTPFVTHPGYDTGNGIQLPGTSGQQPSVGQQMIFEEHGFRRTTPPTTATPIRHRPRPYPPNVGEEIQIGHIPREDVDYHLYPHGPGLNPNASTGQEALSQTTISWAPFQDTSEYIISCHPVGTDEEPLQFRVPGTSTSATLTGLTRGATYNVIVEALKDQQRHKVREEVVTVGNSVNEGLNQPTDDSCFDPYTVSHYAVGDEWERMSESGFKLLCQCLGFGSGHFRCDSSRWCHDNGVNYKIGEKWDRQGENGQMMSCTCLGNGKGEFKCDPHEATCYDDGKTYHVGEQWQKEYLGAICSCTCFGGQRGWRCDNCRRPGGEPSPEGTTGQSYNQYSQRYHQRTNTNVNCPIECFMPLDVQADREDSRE
Sequence of UniProt Q02790 (Q02790 whole entry): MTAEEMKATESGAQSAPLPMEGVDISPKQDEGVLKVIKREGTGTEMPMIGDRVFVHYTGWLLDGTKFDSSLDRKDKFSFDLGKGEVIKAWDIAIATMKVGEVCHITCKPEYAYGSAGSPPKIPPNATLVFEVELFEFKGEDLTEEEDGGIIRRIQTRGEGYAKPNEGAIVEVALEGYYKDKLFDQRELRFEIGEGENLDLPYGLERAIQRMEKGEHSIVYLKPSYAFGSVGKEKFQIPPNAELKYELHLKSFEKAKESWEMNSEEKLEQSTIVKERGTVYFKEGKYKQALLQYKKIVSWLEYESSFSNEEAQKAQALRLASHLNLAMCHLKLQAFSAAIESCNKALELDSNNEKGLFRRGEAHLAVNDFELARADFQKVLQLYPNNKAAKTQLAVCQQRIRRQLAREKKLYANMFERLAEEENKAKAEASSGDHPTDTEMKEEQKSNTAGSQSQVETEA
Sequence of UniProt Q9P0V3 (Q9P0V3 whole entry): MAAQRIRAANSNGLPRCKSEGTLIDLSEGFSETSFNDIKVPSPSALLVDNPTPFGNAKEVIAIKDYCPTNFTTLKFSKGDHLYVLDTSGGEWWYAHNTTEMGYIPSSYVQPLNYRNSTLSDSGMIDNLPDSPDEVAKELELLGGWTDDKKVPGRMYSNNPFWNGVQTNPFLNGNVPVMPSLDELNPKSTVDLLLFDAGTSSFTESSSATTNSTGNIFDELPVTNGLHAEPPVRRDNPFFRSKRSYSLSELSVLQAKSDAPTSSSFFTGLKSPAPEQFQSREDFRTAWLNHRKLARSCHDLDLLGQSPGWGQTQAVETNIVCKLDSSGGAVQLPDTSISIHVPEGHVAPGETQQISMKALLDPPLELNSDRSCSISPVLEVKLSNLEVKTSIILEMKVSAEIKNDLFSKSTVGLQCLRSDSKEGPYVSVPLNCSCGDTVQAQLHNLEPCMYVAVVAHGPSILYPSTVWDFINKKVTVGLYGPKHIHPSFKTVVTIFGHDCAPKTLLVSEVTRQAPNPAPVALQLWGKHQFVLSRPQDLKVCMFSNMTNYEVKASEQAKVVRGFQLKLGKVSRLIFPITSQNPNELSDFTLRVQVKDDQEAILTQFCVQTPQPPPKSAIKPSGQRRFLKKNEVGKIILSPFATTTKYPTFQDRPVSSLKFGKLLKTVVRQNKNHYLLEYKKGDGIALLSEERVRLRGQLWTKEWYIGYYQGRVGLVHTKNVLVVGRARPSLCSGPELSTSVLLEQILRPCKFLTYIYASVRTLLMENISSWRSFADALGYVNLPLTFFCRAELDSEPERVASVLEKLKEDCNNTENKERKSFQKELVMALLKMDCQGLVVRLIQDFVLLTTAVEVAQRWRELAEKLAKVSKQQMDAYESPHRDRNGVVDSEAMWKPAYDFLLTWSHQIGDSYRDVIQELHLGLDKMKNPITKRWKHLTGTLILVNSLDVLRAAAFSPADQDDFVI
Sequence of UniProt Q7Z3B1 (Q7Z3B1 whole entry, looked up): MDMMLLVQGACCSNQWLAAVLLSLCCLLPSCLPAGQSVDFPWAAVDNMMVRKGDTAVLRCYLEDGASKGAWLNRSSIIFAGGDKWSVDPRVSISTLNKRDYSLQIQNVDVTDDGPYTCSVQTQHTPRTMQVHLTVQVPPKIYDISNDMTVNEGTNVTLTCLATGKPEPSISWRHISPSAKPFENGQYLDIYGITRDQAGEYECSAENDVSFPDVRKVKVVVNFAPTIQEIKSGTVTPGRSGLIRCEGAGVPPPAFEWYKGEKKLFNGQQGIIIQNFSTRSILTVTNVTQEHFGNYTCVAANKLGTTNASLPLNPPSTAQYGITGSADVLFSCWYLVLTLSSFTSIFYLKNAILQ
Sequence of UniProt P60903 (P60903 whole entry): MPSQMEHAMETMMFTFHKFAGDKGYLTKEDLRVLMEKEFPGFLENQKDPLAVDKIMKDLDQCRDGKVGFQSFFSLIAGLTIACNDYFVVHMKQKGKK

**Q.** For “PLS3 (lysine site: K315) (UniProt P13797)”, which “lysine labeling ratio R10:1” value is on record?
**A.** Its value is 1.71 (active).

**Q.** Which “lysine labeling ratio R10:1” value does the source give for “FN1 (lysine site: K2072) (UniProt P02751)” here?
**A.** Its value is 9.06.

**Q.** For “PDIA3 (lysine site: K347) (UniProt P30101)”, which “lysine labeling ratio R10:1” value is on record?
**A.** Its value is 5.72.

**Q.** For “S100A10 (lysine site: K28) (UniProt P60903)”, which “lysine labeling ratio R10:1” value is on record?
**A.** The value was 5.79.

**Q.** For “ITGA1 (lysine site: K292) (UniProt P56199)”, which “lysine labeling ratio R10:1” value is on record?
**A.** Its value is 2.63.

**Q.** How did the “lysine labeling ratio R10:1” value turn out when “FKBP4 (lysine site: K354) (UniProt Q02790)” was run?
**A.** Its value is 1.51 (active).

**Q.** How did the “lysine labeling ratio R10:1” value turn out when “RPL3 (lysine site: K373) (UniProt P39023)” was run?
**A.** Its value is 2.31.

**Q.** “LAMA5 (lysine site: K113) (UniProt O15230)” was tested. Which “lysine labeling ratio R10:1” value did it give?
**A.** Its value is 4.71.

**Q.** Which “lysine labeling ratio R10:1” value does the source give for “HGS (lysine site: K551) (UniProt O14964)” here?
**A.** The value was 0.818 (active).

**Q.** For “CKAP4 (lysine site: K339) (UniProt Q07065)”, which “lysine labeling ratio R10:1” value is on record?
**A.** Its value is 1.14 (active).

**Q.** For UniProt Q99623 (lysine site: K147), which “lysine labeling ratio R10:1” value is on record?
**A.** Its value is 3.43.

**Q.** “NEGR1 (lysine site: K98) (UniProt Q7Z3B1)” was tested. Which “lysine labeling ratio R10:1” value did it give?
**A.** The value was 5.29.

**Q.** With “TFRC (lysine site: K95) (UniProt P02786)” as the target, how does the “lysine labeling ratio R10:1” value read?
**A.** The value was 4.27.

**Q.** Which “lysine labeling ratio R10:1” value does the source give for “SUB1 (lysine site: K41) (UniProt P53999)” here?
**A.** The value was 1.41 (active).

**Q.** Which “lysine labeling ratio R10:1” value does the source give for “GPC1 (lysine site: K383) (UniProt P35052)” here?
**A.** Its value is 1.73 (active).

**Q.** With “P30462 (lysine site: K267) (UniProt P01889)” as the target, how does the “lysine labeling ratio R10:1” value read?
**A.** Its value is 2.91.

**Q.** How did the “lysine labeling ratio R10:1” value turn out when “GPC1 (lysine site: K461) (UniProt P35052)” was run?
**A.** The value was 1.89 (active).

**Q.** How did the “lysine labeling ratio R10:1” value turn out when “PTGFRN (lysine site: K763) (UniProt Q9P2B2)” was run?
**A.** The value was 4.93.

**Q.** How did the “lysine labeling ratio R10:1” value turn out when “DYNC1H1 (lysine site: K3621) (UniProt Q14204)” was run?
**A.** The value was 3.03.

**Q.** With “MYH9 (lysine site: K1862) (UniProt P35579)” as the target, how does the “lysine labeling ratio R10:1” value read?
**A.** Its value is 2.81.

**Q.** With “CTNNA1 (lysine site: K748) (UniProt P35221)” as the target, how does the “lysine labeling ratio R10:1” value read?
**A.** Its value is 2.15.

**Q.** How did the “lysine labeling ratio R10:1” value turn out when UniProt P62899 (lysine site: K31) was run?
**A.** Its value is 1.97 (active).

**Q.** How did the “lysine labeling ratio R10:1” value turn out when “SH3BP4 (lysine site: K679) (UniProt Q9P0V3)” was run?
**A.** Its value is 3.02.

**Q.** How did the “lysine labeling ratio R10:1” value turn out when “RPS3 (lysine site: K108) (UniProt P23396)” was run?
**A.** Its value is 4.95.

**Q.** “ASPH (lysine site: K609) (UniProt Q12797)” was tested. Which “lysine labeling ratio R10:1” value did it give?
**A.** Its value is 1.47 (active).

**Q.** “VTN (lysine site: K194) (UniProt P04004)” was tested. Which “lysine labeling ratio R10:1” value did it give?
**A.** The value was 16.5.

**Q.** With “XRCC6 (lysine site: K297) (UniProt P12956)” as the target, how does the “lysine labeling ratio R10:1” value read?
**A.** The value was 1.09 (active).

**Q.** For UniProt P26639 (lysine site: K36), which “lysine labeling ratio R10:1” value is on record?
**A.** Its value is 3.28.

**Q.** With “COL5A1 (lysine site: K69) (UniProt P20908)” as the target, how does the “lysine labeling ratio R10:1” value read?
**A.** Its value is 2.04.

**Q.** How did the “lysine labeling ratio R10:1” value turn out when UniProt P62829 (lysine site: K13) was run?
**A.** The value was 5.2.

**Q.** For “IGSF3 (lysine site: K642) (UniProt O75054)”, which “lysine labeling ratio R10:1” value is on record?
**A.** The value was 1.12 (active).

**Q.** For “CSE1L (lysine site: K17) (UniProt P55060)”, which “lysine labeling ratio R10:1” value is on record?
**A.** Its value is 1.76 (active).

**Q.** Which “lysine labeling ratio R10:1” value does the source give for UniProt Q9UHN6 (lysine site: K767) here?
**A.** Its value is 3.26.

**Q.** Which “lysine labeling ratio R10:1” value does the source give for UniProt P08727 (lysine site: K370) here?
**A.** Its value is 3.4.

**Q.** With “SEMA3C (lysine site: K616) (UniProt Q99985)” as the target, how does the “lysine labeling ratio R10:1” value read?
**A.** Its value is 5.77.

**Q.** For JTB (lysine site: K94) (UniProt O76095), which “lysine labeling ratio R10:1” value is on record?
**A.** Its value is 5.2.

**Q.** Which “lysine labeling ratio R10:1” value does the source give for “MTHFD2 (lysine site: K50) (UniProt P13995)” here?
**A.** The value was 3.56.

**Q.** How did the “lysine labeling ratio R10:1” value turn out when “CELSR2 (lysine site: K2001) (UniProt Q9HCU4)” was run?
**A.** Its value is 1.5 (active).

**Q.** How did the “lysine labeling ratio R10:1” value turn out when “IL6ST (lysine site: K335) (UniProt P40189)” was run?
**A.** The value was 0.692 (active).

**Q.** Which “lysine labeling ratio R10:1” value does the source give for “LGALS1 (lysine site: K108) (UniProt P09382)” here?
**A.** The value was 1.62 (active).
